This passage reports outcome and activity change, negative = cytotoxicity results from PubChem BioAssay (Tox21).

Records with an inconclusive call do not appear. Unmarked numbers belong to inactive results. Activity calls are given as the source filed them. Calls follow the shape of the dose curve; as a rule, active = well fitted cell-killing curve with a large enough effect in the repeat runs; inconclusive = weak or mixed curves, or effect the other way; inactive = flat fitted curve, though single readings scatter.
% is scaled to controls: 0 for no effect and ±100 for the full control effect.

This assay can be described thus: qHTS assay to identify small molecule agonists of the TGF-beta/Smad signaling pathway - cell viability counter screen (AID 1346829). Also: top concentration of the series differs between compounds; nearly all actives have a fitted effect of over 45% in size. As to conditions: SBE-bla HEK293T viability, CellTiter-Glo luminescence, 5 h; series mostly up to 76.8 µM. In outline: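 Here the cytotoxicity of library compounds is measured in SBE-bla HEK 293T cells treated for 5 hr, using CellTiter-Glo added to wells already read for the beta-lactamase reporter.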
For the compound `CN1C(=O)CC(C)(c2ccccc2)C1=O` (centres undefined), the compound was called inactive.
On to `CC(=O)Nc1ccccc1C`, for which the outcome was inactive.
The same measure, in the same setting: the result for `CCCCC(CC)COC(=O)COc1ccc(Cl)cc1C` (centres undefined) reads “inactive”.
Same read-out and setting: the result for `COc1ccc(CCC(=O)c2c(O)cc(O[C@@H]3O[C@H](CO)[C@@H](O)[C@H](O)[C@H]3O[C@@H]3O[C@@H](C)[C@H](O)[C@@H](O)[C@H]3O)cc2O)cc1O` reads “inactive”.
On the same count and under the same terms, the result for `Cc1cc(OI)c(C(C)C)cc1-c1cc(C(C)C)c(OI)cc1C` reads “inactive”; that for `CCCOCCOCCO`, “inactive”; that for `CC(=O)Nc1ccc(N)cc1`, “inactive”.
In the case of `CC1=C(C=O)C(C)(C)CCC1`, the compound was classed as inactive.
Consider `C=CCCCCCCCCCCCCCCCC`, for which the activity change, negative = cytotoxicity is 3.28% [at 6.97 µM].
Still for that read-out and setting: the result for `[O]=[Bi]` reads -9.02% [at 6.97 µM].
Take `CN1Cc2cc(C(=O)N3CCC(C4CCNCC4)CC3)ccc2N[C@@H](CC(=O)O)C1=O`: the result was inactive.
As for `Cc1ccccc1N1C(=O)c2cc(S(N)(=O)=O)c(Cl)cc2NC1C` (centres undefined), the compound was called inactive.
On the same count and under the same terms, the result for `CC(CCO)CCc1ccccc1` (centres undefined) reads “inactive”; that for `O=C(O)c1snc(Cl)c1Cl`, “inactive”; that for `Cc1nc2ccccc2s1`, “inactive”.
On the same count and under the same terms, with `C=CC(=O)NCOCC(C)C` the entry was “inactive”; with `CCn1cc(C(=O)O)c(=O)c2cc(F)c(N3CCNCC3)nc21`, “inactive”.
The same measure, in the same setting: with `NC(=O)Nc1ccc(Cl)cc1` the entry was “inactive”; with `Cc1ccnc2ccccc12`, “inactive”.
For `CN1CCN(c2c(F)cc3c(=O)c(C(=O)O)cn4c3c2OCN4C)CC1`, the activity change, negative = cytotoxicity was -7.56% [at 15.8 µM].
`NCC1CCCC(CN)C1` (centres undefined): the compound was classed as inactive.
Same read-out and setting: with `CCC(=O)OC/C=C/c1ccccc1` the entry was “inactive”; with `CCCCCCCCCOC(C)=O`, “inactive”.
The same measure, in the same setting: with `O=C(CCCCCCCCC#CI)Oc1ccccc1` the entry was “inactive”.
